Results filed as inconclusive are left out. The source made the active and inactive calls. Calls follow the shape of the dose curve; as a rule, active = well fitted curve in the direction sought with a large enough effect; inconclusive = small, poorly fitted or top-dose-only effect, or another doubt; inactive = no such curve, though single readings can be large; an effect the other way counts as inactive or inconclusive.
Legend:
[1] = tested on: CRL-7250; test: Cytotoxic Profiling of Annotated Libraries Using Quantitative High-Throughput Screening (AID 1296008); conditions: Five cell lines viability, CellTiter-Glo ATP luminescence, 48-72 h; max response: stronger effect = lower value; also: nearly all actives have a fitted effect of over 60% in size; as to max response: % is scaled to controls: 0 for no effect and ±100 for the full control effect
How it was run: (§1)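 Compounds were pin-transferred onto cells and incubated 48 or 72 hr at 37 degree Celsius, 95% humidity. CellTiter-Glo was added, plates sat 10 min at room temperature, then ATP-coupled luminescence was imaged as the viability read-out.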

[2] = tested on: HEK293; test: as above; conditions: Five cell lines viability, CellTiter-Glo ATP luminescence, 48-72 h; max response: stronger effect = lower value
How it was run: as §1

[3] = tested on: HaCat; test: as above; conditions: Five cell lines viability, CellTiter-Glo ATP luminescence, 48-72 h; max response: stronger effect = lower value
How it was run: as §1

[4] = tested on: KB-3-1; test: as above; conditions: Five cell lines viability, CellTiter-Glo ATP luminescence, 48-72 h; max response: stronger effect = lower value
How it was run: as §1

[5] = tested on: NIH3T3; test: as above; conditions: Five cell lines viability, CellTiter-Glo ATP luminescence, 48-72 h; max response: stronger effect = lower value
How it was run: as §1

[6] = tested on: HACAT; test: qHTS assay to identify novel small-molecules to repurpose for Merkel cell carcinoma treatment (AID 1296009); conditions: MCC and control cell lines, CellTiter-Glo viability, 72 h; at 44.8 µM (top of the series) unless noted; also: nearly all actives have a fitted effect of over 60% in size
How it was run: (§2)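 qHTS format: cells treated with library compounds in DMSO across 8 (NPC) or 11 (MIPE) concentrations. Readout after 72 hr at 37 degree celsius was CellTiter-Glo luminescence.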

[7] = tested on: NIH3T3; test: as above; conditions: MCC and control cell lines, CellTiter-Glo viability, 72 h; at 44.8 µM (top of the series) unless noted
How it was run: as §2

[8] = tested on: C33A; test: Primary qHTS to identify gynecologic anti-cancer compounds using libraries of approved drugs and bioactive compounds (AID 1345084); conditions: Gynecologic cancer cell panel viability, ATPlite luminescence, 48 h; series mostly up to 57.5 µM; also: % is scaled to controls: 0 for no effect and ±100 for the full control effect; nearly all actives have a fitted effect of over 55% in size
How it was run: (§3)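 Cell viability after 48 h drug treatment, ATPlite luminescence readout; five doses.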

[9] = tested on: CASKI; test: as above; conditions: Gynecologic cancer cell panel viability, ATPlite luminescence, 48 h; series mostly up to 57.5 µM
How it was run: as §3

[10] = tested on: Es-2; test: as above; conditions: Gynecologic cancer cell panel viability, ATPlite luminescence, 48 h; series mostly up to 57.5 µM
How it was run: as §3

[11] = tested on: HeLa; test: as above; conditions: Gynecologic cancer cell panel viability, ATPlite luminescence, 48 h; series mostly up to 57.5 µM
How it was run: as §3

[12] = tested on: Hek293T; test: as above; conditions: Gynecologic cancer cell panel viability, ATPlite luminescence, 48 h, control line for the selectivity index; series mostly up to 57.5 µM
How it was run: as §3

[13] = tested on: JEG-3; test: as above; conditions: Gynecologic cancer cell panel viability, ATPlite luminescence, 48 h; series mostly up to 57.5 µM
How it was run: as §3

[14] = tested on: OV90; test: as above; conditions: Gynecologic cancer cell panel viability, ATPlite luminescence, 48 h; series mostly up to 57.5 µM
How it was run: as §3

[15] = tested on: PA-1; test: as above; conditions: Gynecologic cancer cell panel viability, ATPlite luminescence, 48 h; series mostly up to 57.5 µM
How it was run: as §3

[16] = tested on: CAOV3; test: as above; conditions: Gynecologic cancer cell panel viability, ATPlite luminescence, 48 h; series mostly up to 57.5 µM
How it was run: as §3

CCNC(=O)C1CC(F)(c2ccc(CN3CCCC3)c(F)c2)C1 (stereo not drawn)
inactive: outcome [1] | max response [2] -0.849% | outcome [3] | max response [4] 3.84% | outcome [5] | outcome [6] | outcome [7] | Potency [8] | outcome [9] | Potency [10] | Potency [11] | Potency [12] | Potency [13] | Potency [14] | Potency [15]

CC(=O)/C=C/[C@H]1[C@](C)(O)[C@@H](O)[C@H](O)C2C(C)(C)CCC[C@@]21C (stereo partly drawn)
inactive: max response [1] -11.3% | max response [2] -5.03% | outcome [3] | max response [4] -3.39% | outcome [5] | outcome [6] | outcome [7] | Potency [16] | Potency [10] | Potency [14] | Potency [15]

CC1(C(=O)O)CCCC2(C)C3CCC4CC3(CCC12)CC4(O)CO (stereo not drawn)
inactive: max response [1] 1.56% | max response [2] -16.5% | outcome [3] | max response [4] 5.7% | max response [5] 0.753% | outcome [6] | Potency [8] | Potency [16] | outcome [9] | Potency [10] | Potency [11] | Potency [12] | Potency [13] | Potency [14] | Potency [15]

CC1CC(O)/C=C/C(O)/C=C\C(=O)O1 (stereo not drawn)
inactive: max response [1] 0.731% | max response [2] -11.1% | outcome [3] | outcome [4] | outcome [5] | outcome [6] inactive [at 92 µM] | outcome [7] inactive [at 92 µM] | Potency [8] | outcome [9] | Potency [10] | Potency [11] | Potency [12] | Potency [13] | Potency [14] | Potency [15]

C[C@H]1CC[C@@]2(OC1)O[C@H]1CC3C4CC[C@H]5C[C@@H](O)CC[C@]5(C)C4CC(=O)[C@]3(C)[C@H]1[C@@H]2C (stereo partly drawn)
inactive: max response [1] 2.1% | max response [2] -2.47% | outcome [3] | outcome [4] | max response [5] 3.42% | outcome [6] inactive [at 17.4 µM] | Potency [8] | Potency [16] | outcome [9] | Potency [10] | Potency [11] | Potency [12] | Potency [13] | Potency [14] | Potency [15]

OC[C@@]1(O)CO[C@H](OC[C@H]2O[C@@H](OC(CCCCc3ccc(O)cc3)CCc3ccc(O)cc3)[C@H](O)[C@@H](O)[C@@H]2O)[C@@H]1O (stereo partly drawn)
inactive: max response [1] -9.7% | max response [2] -4.6% | outcome [3] | max response [4] 9.32% | outcome [5] | outcome [6] inactive [at 17.4 µM] | outcome [7] inactive [at 17.4 µM] | Potency [8] | outcome [9] | Potency [10] | Potency [11] | Potency [12] | Potency [13] | Potency [14] | Potency [15]

Cc1ccc(-n2nc(C(C)(C)C)cc2NC(=O)Nc2cc(COc3cccnc3)[nH]n2)cc1
inactive: max response [1] -4.33% | max response [2] -3.79% | outcome [3] | outcome [4] | outcome [5] | outcome [6] | outcome [7] | Potency [16] | outcome [9] | Potency [10] | Potency [11] | Potency [12] | Potency [13] | Potency [14]

C=C1C(O)CC2C(C(=O)O)=COC(OC3OC(CO)C(O)C(O)C3OC(=O)/C=C\c3ccc(O)cc3)C12 (stereo not drawn)
inactive: max response [1] 0.287% | max response [2] -11.5% | outcome [3] | max response [4] 0.941% | outcome [5] | outcome [6] inactive [at 17.4 µM] | outcome [7] inactive [at 17.4 µM] | Potency [16] | outcome [9] | Potency [10] | Potency [11] | Potency [12] | Potency [13] | Potency [14] | Potency [15]

CC(C)=CCc1cc(O[C@@H]2O[C@H](CO[C@@H]3OC[C@](O)(CO)[C@H]3O)[C@@H](O)[C@H](O)[C@H]2O)ccc1O
inactive: max response [1] -4.68% | max response [2] 1.91% | outcome [3] | outcome [4] | outcome [5] | outcome [6] inactive [at 17.4 µM] | outcome [7] inactive [at 17.4 µM] | Potency [8] | outcome [9] | Potency [10] | Potency [11] | Potency [12] | Potency [13] | Potency [14] | Potency [15]

CCC(C)/C=C(C)/C=C/C1=CC2=C(Cl)C(=O)C(C)(O)C(=O)C2(O)C(OC)O1 (stereo not drawn)
inactive: max response [1] -11.8% | max response [2] -3.29% | outcome [3] | outcome [4] | outcome [5] | outcome [6] inactive [at 17.4 µM] | outcome [7] inactive [at 17.4 µM] | Potency [8] | outcome [9] | Potency [11] | Potency [12] | Potency [13] | Potency [14] | Potency [15]

CC1=C2CC(C)(C)CC2C(O)C2=C(C1)C(=O)OC2O (stereo not drawn)
inactive: outcome [1] | max response [2] 4.01% | outcome [3] | outcome [4] | max response [5] -6.57% | outcome [6] | Potency [8] | Potency [16] | outcome [9] | Potency [10] | Potency [11] | Potency [12] | Potency [13] | Potency [14]
